Assay results: PubChem BioAssay (NCI)
This is part of a sample that, as a whole, favours compounds with a hit. Of some 83,000 tested, about 20% had one in any assay.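 Interpretation: 100, growth as untreated; towards 0, rising growth inhibition; 0, no net growth; 0 to -100, cell death. Compounds scoring below 10 were considered active.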 A number with no mark means an inactive call. Activity calls are given as the source filed them.

test system: NCI-H322M lung; test: NCI-60 one-dose screen, 48 h (100 = growth as untreated, 0 = no growth, -100 = all killed); settings: 10 µM unless noted

Compound	growth
O=[N+]([O-])c1cc(/C=N/Nc2nc(N/N=C/c3ccc(Cl)c([N+](=O)[O-])c3)nc(N3CCCCC3)n2)ccc1Cl	71.3%
C#Cc1nc(C(C)=O)cs1	106%
O=C1[C@H]2Cc3c([nH]c4ccccc34)[C@@H](c3c(Cl)cccc3Cl)N2C(=O)CN1C1CCN(CC2CCCCC2)CC1	94.7%
O=C1Nc2ccccc2/C1=C/c1ccc(COCC2CO2)n1-c1ccc(O)cc1 (centres undefined)	107%
CCOc1ccc(NC2=C(Cl)C(=O)c3nc(C)ccc3C2=O)cc1	32.4%
O=S(=O)(NCCCNc1nccc(-c2[nH]c(-c3ccccc3)nc2-c2ccc(Cl)c(O)c2)n1)c1cccc(F)c1	87.9%
CN1CCN(Cc2ccc(NC(=O)c3cncc(C#Cc4cnc5ccc(OCC6(C)COC6)nn45)c3)cc2C(F)(F)F)CC1	-81.2% (active)
COc1cc2c(cc1OC)C(Sc1ccc(F)cc1)c1c(nc(N)c(C#N)c1N)O2 (centres undefined)	-74.8% (active)
Cc1nc(-c2ccccc2O)ccc1C(=O)N=Nc1c(O)[nH]c2ccc(Br)cc12	99.5%
COc1cc(-c2nnc(SCc3ccc(O)c4ncccc34)n2-c2ccccc2)cc(OC)c1OC	19.2%
NS(=O)(=O)c1ccc(-n2cc(CN3CCCCC3)nn2)cc1	107%
COc1cc(/C=C2\C(=O)Nc3ccccc32)ccc1OCc1ccc(Cl)cc1	99.7%
Cc1ccc(-c2nnc(SCc3ccc(O)c4ncccc34)o2)cc1	26.3%
COc1ccccc1NCc1cccn1Cc1ccc(F)cc1	92.5%
CCN1CCN(Cc2ccc(C(=O)Nc3ccc(C)c(Oc4ccc(-c5[nH]nc6ncnc(N)c56)cc4)c3)cc2C(F)(F)F)CC1	99%
CCOC(=O)c1c(NC(=O)c2ccccc2C(F)(F)F)sc2c1CCC(=O)C2	113%
CN1CCN(c2ccc(/C=N/n3cnc4oc(-c5ccccc5)cc4c3=N)cc2)CC1	91.1%

Compound	growth
Cn1ccnc1C(=O)/C=C/c1ccc(CNC(=O)c2ccc(S(F)(F)(F)(F)F)cc2)cc1	7.63% (active)
COc1ccc(NC2=C(Cl)C(=O)c3nc(C)ccc3C2=O)cc1OC	99%
CCc1nn2c(C)cc(C)nc2c1Cc1ccc(/C=C/CN2CCN(CCOCCOCCN3CCN(C/C=C/c4ccc(Cc5c(CC)nn6c(C)cc(C)nc56)cc4)CC3)CC2)cc1	7.19% (active)
COc1c(N2CC3CCCNC3C2)c(F)cc2c(=O)c(C(=O)N/N=C/c3c[nH]c4ccccc34)cn(C3CC3)c12 (centres undefined)	105%
CC(=O)c1nnn(-c2c(C(=O)n3nc(C)cc3C)sc(=S)n2-c2ccccc2)c1C	107%
CCCCc1nc(/C=N/Nc2nc(Nc3ccccc3)nc(Nc3ccc(S(N)(=O)=O)cc3)n2)c(Cl)[nH]1	99.1%
O=C(CNc1nc(-c2cccc([N+](=O)[O-])c2)cs1)Nc1cccc(Cl)c1	101%
O=C(CSc1nnc(-c2ccc(Cl)cc2)n1-c1ccccc1)Nc1ccc(Br)cc1	0.91% (active)
Cn1ccnc1C(=O)/C=C/c1ccc(NC(=O)c2c(F)c(F)c(F)c(F)c2F)cc1	94.8%
CNC(=O)c1cc(N2CCc3cc(NC(=O)Nc4ccc(Cl)c(C(F)(F)F)c4)ccc32)ccn1	87.1%
COc1c(N2CC3CCCNC3C2)c(F)cc2c(=O)c(C(=O)N/N=C/c3ccccc3)cn(C3CC3)c12 (centres undefined)	94%
C[C@H](CCC(=O)NCc1ccc(C(=O)Nc2ccccc2N)cc1)[C@H]1CC[C@H]2[C@@H]3[C@@H](O)C[C@@H]4C[C@H](O)CC[C@]4(C)[C@H]3CC[C@]12C	79%
COc1c(N2CC3CCCNC3C2)c(F)cc2c(=O)c(C(=O)N/N=C/c3ccc4c(c3)OCO4)cn(C3CC3)c12 (centres undefined)	88.3%
O=S(=O)(NCCCNc1nccc(-n2cnc3ccccc32)n1)c1ccc(C(F)(F)F)cc1	103%
C=CCn1c(SCC(=O)Nc2ccc(C(=O)/C=C/c3cc(OC)c(OC)c(OC)c3)cc2)nnc1-c1c[nH]c2ccccc12	53%
Brc1ccccc1/C=N/Nc1nc(N/N=C/c2ccccc2Br)nc(N2CCOCC2)n1	96.8%
COc1ccc(-c2cc(-c3ccc(Cl)cc3)c(C#N)c(=O)n2Cc2ccc(C(=O)O)cc2)cc1	95.5%
